We go through 16 molecules from PubChem BioAssay AID1210 (NMMLSC, 2008).

Values without a mark were called inactive. Calls of active or inactive are those of the source.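 How the source made its calls: active means blocks over 70% of labeled estradiol binding at 10 µM, or over a set limit at 100 nM; inactive means the rest.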

Chain of Estrogen receptor beta (Homo sapiens) (Q92731 whole entry, looked up): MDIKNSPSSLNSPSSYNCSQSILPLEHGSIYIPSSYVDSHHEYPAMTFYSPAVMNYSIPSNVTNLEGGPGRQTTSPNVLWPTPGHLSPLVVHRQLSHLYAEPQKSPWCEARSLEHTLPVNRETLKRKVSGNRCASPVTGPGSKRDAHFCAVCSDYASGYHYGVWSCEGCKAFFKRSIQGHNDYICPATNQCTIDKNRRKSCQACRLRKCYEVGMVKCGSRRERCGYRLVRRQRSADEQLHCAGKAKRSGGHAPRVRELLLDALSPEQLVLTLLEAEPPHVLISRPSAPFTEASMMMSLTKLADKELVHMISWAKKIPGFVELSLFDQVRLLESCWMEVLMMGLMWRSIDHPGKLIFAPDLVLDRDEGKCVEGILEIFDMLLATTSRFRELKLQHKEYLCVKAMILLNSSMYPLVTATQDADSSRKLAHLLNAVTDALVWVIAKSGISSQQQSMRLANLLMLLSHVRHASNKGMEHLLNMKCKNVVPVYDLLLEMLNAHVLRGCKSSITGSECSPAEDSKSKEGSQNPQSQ

This assay concerns the target Estrogen receptor beta (Homo sapiens) (UniProt Q92731). As to the kind of experiment: ERbeta ligand binders by competition, primary screen, cell-based, Cos7 ERbeta-GFP, flow cytometry (AID 1210).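 Further: 0% = DMSO vehicle wells and 100% = complete loss of labeled estradiol signal.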 Particulars: fluorescent estrogen binding, at 10 µM, hits give high values. For orientation: In flow cytometry, cells or beads pass a laser one at a time.
For orientation: inhibition means the share of the control response that was lost under treatment. On to `COc1ccc2[nH]c3c(c2c1)CCNC3C1CC=C(C)CC1` (stereo unspecified), for which the inhibition is 22%.

Consider `COC(=O)c1ccc(-c2n[nH]c(=O)c3ccccc23)cc1`, for which the inhibition was 32%.

`CSC(=O)CNC1(Cc2ccc(O)cc2)CCCCC1`: the inhibition was 87% (active).

Turning to `COC(=O)c1ccc2c(c1)C1C=CCC1C(c1cccc([N+](=O)[O-])c1)N2` (stereo unspecified), the inhibition was 18%.

Turning to `Cc1ccc(-c2n[nH]c(=S)n2/N=C/C=C/c2ccccc2[N+](=O)[O-])cc1`, the inhibition is 53%.

On to `Cc1cc(C(C)CO)cc(C(C)(C)C)c1O` (stereo unspecified), for which the inhibition was 19%.

Turning to `CCOc1cc2c(cc1OCC)C(C1CCCCC1)NCC2` (stereo unspecified), the inhibition is 12%.

Turning to `CCOC(=O)c1ccc2c(c1)C1C=CCC1C(c1cccc([N+](=O)[O-])c1)N2` (stereo unspecified), the inhibition was 6%.

On to `COc1ccc(OC)c(NC(=O)c2cc(-c3ccc(C)cc3O)n[nH]2)c1`, for which the inhibition was 19%.

In the case of `Cc1oc2ccc(OCC#N)cc2c1C(=O)OC(C)C`, the inhibition was 14%.

Take `COc1ccccc1C(=O)Nc1nc(-c2cccs2)c(NC(C)=O)s1`: the inhibition is 40%.

As to `COc1cccc2c1NC(C(=O)O)C1CC=CC21` (stereo unspecified), the inhibition is 15%.

With `CC(Nc1ccc(N2CCNCC2)cc1[N+](=O)[O-])C12CC3CC(CC(C3)C1)C2` (stereo unspecified), the inhibition is 15%.

For `COc1ccc2c(c1)c(=O)oc1cc3oc(C)c(C)c3cc12`, the inhibition is 24%.

With `CCOc1ccc(NS(=O)(=O)c2ccc3c(c2)[C@H]2C=CC[C@H]2[C@@H](c2cccc([N+](=O)[O-])c2)N3)cc1`, the inhibition was 0%.

For `CCCC1Nc2ccc(C(=O)O)cc2C2C=CCC12` (stereo unspecified), the inhibition was 44%.
